Consider six targets from the supplement of paper PMC10849652.

What all share (assay): log2 fold change, soluble protein after heating vs DMSO (PISA); higher = thermal stabilisation; K562 lysate, 10 uM; active = over 0.2 and 3.5 SD of the protein, either way, in both replicates (recomputed)
Compound in one experiment: CCCS(=O)(=O)Nc1ccc(F)c(C(=O)c2c[nH]c3ncc(-c4ccc(Cl)cc4)cc23)c1F [vemurafenib]
Put shortly: (§1)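 K562 pellets were dounce-homogenised in PBS pH 7.4 containing 1 mM MgCl2, and the crude extract, at 1 mg/mL protein, was exposed to 10 μM compound for 30 min. Aliquots were heated for 3 min across 48°C-58°C, pooled, brought to 0.5% NP-40 at 4°C and spun at 21,000xg for 90 min, with the supernatant taken as soluble protein. TMTpro 16plex LC-MS/MS with equalised channel sums quantified that protein. Values are log-two fold changes in thermal stability relative to solvent controls, taken from duplicates.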

Compound in experiment [1]: CCCS(=O)(=O)Nc1ccc(F)c(C(=O)c2c[nH]c3ncc(Cl)cc23)c1F
Put shortly:
as §1

Compound in a further experiment: CCN(CCCOc1ccc2c(Nc3cc(CC(=O)Nc4cccc(F)c4)[nH]n3)ncnc2c1)CCOP(=O)(O)O [barasertib]
In outline:
as §1

Compound in experiment [2]: CC[C@@H]1C(=O)N(C)c2cnc(Nc3ccc(C(=O)NC4CCN(C)CC4)cc3OC)nc2N1C1CCCC1
Put shortly:
as §1

Compound in the next experiment: CC[C@@H]1C(=O)N(C)c2cnc(Nc3ccc(C(=O)N[C@H]4CC[C@H](N5CCN(CC6CC6)CC5)CC4)cc3OC)nc2N1C(C)C [volasertib]
In outline:
as §1

Compound in experiment [3]: CCn1c(C(=O)N(C2CC2)C2CC2)cc2c3c(ncn3C)c(Nc3cc(C)n(C)n3)nc21
In outline:
as §1

Compound in experiment [4]: CCn1cc(-c2ccnc3[nH]c(-c4cccc(CN(C)C)c4)cc23)c(-c2ccc(NC(=O)N(C)C)cc2)n1
Put shortly: as §1

Compound in experiment [5]: CN1CCC(CNc2ccc3ncc(-c4cccc(OC(F)(F)F)c4)n3n2)CC1
Put shortly: as §1

Compound in the next experiment: CN1CCN(CCOc2cc(OC3CCOCC3)c3c(Nc4c(Cl)ccc5c4OCO5)ncnc3c2)CC1 [saracatinib]
In outline: as §1

Compound in the next experiment: CN1CCN(c2nc(C3=C(c4c[nH]c5ccccc45)C(=O)NC3=O)c3ccccc3n2)CC1 [sotrastaurin]
Put shortly:
as §1

The full data set covers some 8,800 targets. This sample favours those with a hit. About 0.5% of all pairs of compound and target were hits. Unmarked numbers belong to inactive results.

Chain of UniProt Q14103 (Q14103 whole entry, looked up): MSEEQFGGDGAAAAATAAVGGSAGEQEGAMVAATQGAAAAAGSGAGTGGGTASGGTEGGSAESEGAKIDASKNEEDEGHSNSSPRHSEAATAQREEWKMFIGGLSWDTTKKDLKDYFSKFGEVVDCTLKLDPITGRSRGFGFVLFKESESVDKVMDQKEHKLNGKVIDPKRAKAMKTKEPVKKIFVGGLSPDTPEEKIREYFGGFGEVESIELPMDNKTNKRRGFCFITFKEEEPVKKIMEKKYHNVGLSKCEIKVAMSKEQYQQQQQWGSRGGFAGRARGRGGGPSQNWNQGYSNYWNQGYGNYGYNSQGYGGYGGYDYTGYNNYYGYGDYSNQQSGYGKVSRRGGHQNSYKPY
Chain of UniProt P52655 (P52655 whole entry, looked up): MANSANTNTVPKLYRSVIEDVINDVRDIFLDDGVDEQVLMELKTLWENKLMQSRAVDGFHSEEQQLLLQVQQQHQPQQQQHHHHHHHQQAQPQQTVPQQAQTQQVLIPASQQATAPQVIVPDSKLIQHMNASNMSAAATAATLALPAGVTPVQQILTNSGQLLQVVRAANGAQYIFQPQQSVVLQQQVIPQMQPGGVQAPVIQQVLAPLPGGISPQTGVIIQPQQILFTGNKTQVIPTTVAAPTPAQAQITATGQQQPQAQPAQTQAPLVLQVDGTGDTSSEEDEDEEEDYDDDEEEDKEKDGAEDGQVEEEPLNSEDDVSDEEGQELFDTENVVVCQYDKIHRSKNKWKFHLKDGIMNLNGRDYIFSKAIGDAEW
Chain of UniProt P40939 (P40939 whole entry, looked up): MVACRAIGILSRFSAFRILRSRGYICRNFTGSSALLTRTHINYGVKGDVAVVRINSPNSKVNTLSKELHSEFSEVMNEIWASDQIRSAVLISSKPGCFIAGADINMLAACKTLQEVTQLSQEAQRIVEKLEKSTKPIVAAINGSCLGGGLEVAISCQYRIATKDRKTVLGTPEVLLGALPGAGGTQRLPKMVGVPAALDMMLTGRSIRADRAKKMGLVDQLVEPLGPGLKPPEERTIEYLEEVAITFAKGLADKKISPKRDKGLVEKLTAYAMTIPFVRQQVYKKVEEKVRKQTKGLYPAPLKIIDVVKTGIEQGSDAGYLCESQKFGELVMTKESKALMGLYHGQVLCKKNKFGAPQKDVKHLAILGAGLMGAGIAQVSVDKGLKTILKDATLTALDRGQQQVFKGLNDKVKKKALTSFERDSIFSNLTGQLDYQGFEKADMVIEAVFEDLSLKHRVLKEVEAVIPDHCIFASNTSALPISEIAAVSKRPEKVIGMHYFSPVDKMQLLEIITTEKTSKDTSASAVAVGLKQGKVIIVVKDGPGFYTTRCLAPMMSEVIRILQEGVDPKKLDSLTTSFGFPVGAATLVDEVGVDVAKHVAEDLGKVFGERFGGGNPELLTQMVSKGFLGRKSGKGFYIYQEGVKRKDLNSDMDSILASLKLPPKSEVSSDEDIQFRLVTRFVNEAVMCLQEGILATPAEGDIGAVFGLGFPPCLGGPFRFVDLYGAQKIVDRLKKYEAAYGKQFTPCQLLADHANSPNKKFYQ
Chain of UniProt P50747 (P50747 whole entry, looked up): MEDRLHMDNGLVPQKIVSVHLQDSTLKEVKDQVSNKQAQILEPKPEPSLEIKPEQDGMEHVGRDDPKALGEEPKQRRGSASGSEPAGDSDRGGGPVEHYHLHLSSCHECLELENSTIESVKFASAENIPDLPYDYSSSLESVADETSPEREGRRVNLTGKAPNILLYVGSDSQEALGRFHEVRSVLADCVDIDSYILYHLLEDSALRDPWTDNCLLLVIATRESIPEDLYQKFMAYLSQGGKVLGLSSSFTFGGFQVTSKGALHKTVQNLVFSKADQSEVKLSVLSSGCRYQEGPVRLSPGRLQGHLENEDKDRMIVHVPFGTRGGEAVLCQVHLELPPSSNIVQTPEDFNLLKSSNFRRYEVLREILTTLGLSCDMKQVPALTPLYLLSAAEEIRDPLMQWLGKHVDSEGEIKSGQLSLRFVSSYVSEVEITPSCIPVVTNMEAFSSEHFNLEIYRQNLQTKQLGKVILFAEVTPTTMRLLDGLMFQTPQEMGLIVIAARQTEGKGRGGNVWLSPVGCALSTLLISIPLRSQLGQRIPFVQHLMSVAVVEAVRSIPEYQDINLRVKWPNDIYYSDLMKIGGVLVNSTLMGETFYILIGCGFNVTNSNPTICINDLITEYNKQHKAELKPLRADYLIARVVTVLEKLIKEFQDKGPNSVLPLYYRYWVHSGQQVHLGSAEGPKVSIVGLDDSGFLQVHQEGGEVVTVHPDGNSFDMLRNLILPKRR
Chain of UniProt Q9H6D7 (Q9H6D7 whole entry, looked up): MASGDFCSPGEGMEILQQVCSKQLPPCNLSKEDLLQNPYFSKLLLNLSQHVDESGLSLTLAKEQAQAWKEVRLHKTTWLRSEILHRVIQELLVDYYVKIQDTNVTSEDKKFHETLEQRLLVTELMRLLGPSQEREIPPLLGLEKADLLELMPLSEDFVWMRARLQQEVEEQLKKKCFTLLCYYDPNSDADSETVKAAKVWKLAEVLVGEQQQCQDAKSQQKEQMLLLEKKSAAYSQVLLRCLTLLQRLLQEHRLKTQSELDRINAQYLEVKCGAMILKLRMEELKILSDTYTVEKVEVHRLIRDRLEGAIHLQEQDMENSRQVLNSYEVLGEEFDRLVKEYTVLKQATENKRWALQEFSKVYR
Chain of UniProt Q0VDF9 (Q0VDF9 whole entry, looked up): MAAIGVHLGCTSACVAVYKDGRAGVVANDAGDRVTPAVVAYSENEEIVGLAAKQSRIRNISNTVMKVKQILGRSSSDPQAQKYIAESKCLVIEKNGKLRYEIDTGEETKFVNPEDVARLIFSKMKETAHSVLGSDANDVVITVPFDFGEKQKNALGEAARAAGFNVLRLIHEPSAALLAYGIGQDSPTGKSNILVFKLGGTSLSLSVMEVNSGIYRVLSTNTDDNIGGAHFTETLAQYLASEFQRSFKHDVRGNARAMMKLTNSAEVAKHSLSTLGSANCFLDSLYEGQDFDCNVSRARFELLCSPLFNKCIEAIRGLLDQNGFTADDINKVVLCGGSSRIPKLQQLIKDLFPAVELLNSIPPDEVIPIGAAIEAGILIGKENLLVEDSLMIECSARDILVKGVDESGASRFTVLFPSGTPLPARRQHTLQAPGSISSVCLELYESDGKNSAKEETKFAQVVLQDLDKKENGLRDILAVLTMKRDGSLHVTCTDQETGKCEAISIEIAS

As to GTF2A1 (UniProt P52655), the log2 fold change with vemurafenib was -0.028; in experiment [1], 0.01; in the experiment with barasertib it was 0.018; in experiment [2], 0.042; with volasertib, 0.035; in experiment [3], 0.015. Besides, the log2 fold change was 0.033 in [4], -0.042 in experiment [5], -0.004 with saracatinib and 0.024 in the experiment with sotrastaurin.

Consider HADHA (UniProt P40939), for which the log2 fold change with vemurafenib is 0.019; in [1], -0.002; in the experiment with barasertib it was -0.103; in experiment [2], -0.024; in the experiment with volasertib, 0.09; in experiment [3] it was -0.036. Further, the log2 fold change in [4] is 0.012; in experiment [5] it was 0.071; with saracatinib it was -0.04; with sotrastaurin, -0.025.

As to HAUS4 (UniProt Q9H6D7), the log2 fold change in the experiment with vemurafenib was 0.007; in [1] it was 0.044; with barasertib it was 0.107; in experiment [2], -0.047; with volasertib, -0.039; in experiment [3], 0.015. Moreover, the log2 fold change is -0.045 in experiment [4], -0.04 in experiment [5], 0.022 with saracatinib and 0.02 in the experiment with sotrastaurin.

In the case of HLCS (UniProt P50747), the log2 fold change was -0.002 with vemurafenib; 0.034 in experiment [1]; -0.001 with barasertib; -0.034 in [2]; -0.054 in the experiment with volasertib; 0.003 in experiment [3]. Also, the log2 fold change in [4] is 0.293 (active); in experiment [5], -0.041; in the experiment with saracatinib, -0.026; in the experiment with sotrastaurin it was 0.027.

Consider HNRNPD isoform 3 (UniProt Q14103), for which the log2 fold change in the experiment with vemurafenib was 0.024; in [1], -0.028; with barasertib, -0.033; in experiment [2], 0.128; in the experiment with volasertib, 0.014; in [3] it was 0.077. Also, the log2 fold change in experiment [4] was -0.077; in experiment [5], -0.023; in the experiment with saracatinib, 0.048; with sotrastaurin it was -0.066.

Turning to HSPA14 (UniProt Q0VDF9), the log2 fold change in the experiment with vemurafenib is 0.023; in experiment [1], 0.011; with barasertib, 0.001; in experiment [2], -0.026; with volasertib, -0.043; in experiment [3], 0.013. Further, the log2 fold change was 0.04 in experiment [4], -0.021 in experiment [5], 0.002 in the experiment with saracatinib and 0.039 with sotrastaurin.
